Hit rate of the full screen: of about 300,000 compounds, about 2,500 (0.83%) were called active. No stated cut-off is given here; in the data, active means inhibition above about 60%; inconclusive means no clear call, values can overlap the other calls; inactive means below that. What follows is part of a selection rich in actives, with near analogues and random picks from the rest.

The inhibition is the drop in the measured response relative to a control, in per cent.

This test is described as follows: MLPCN primary screen, SNCA 5' untranslated region (AID 1813).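 Further: H4 neuroglioblastoma cells stably carrying SNCA 5'UTR luciferase fusion; 0% = DMSO wells and 100% = positive control.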 The settings on record: alpha-synuclein 5'UTR reporter, inhibitor activity; stronger effect = higher value; tested at 7.5 µM.
In the case of `O=C(CN1C(=O)C2C3C=CC(C3)C2C1=O)Nc1nc(-c2ccccn2)cs1` (stereo unspecified), the inhibition was 82.4% (active). For the compound `CCNS(=O)(=O)c1ccc(NC(=O)c2cncc(Br)c2)cc1`, the inhibition is 8.56% (inactive). With `C=CCc1cccc2cc(C(=O)Nc3ccc(NC(C)=O)cc3)c(=O)oc12`, the inhibition is -30.5% (inactive).

In the case of `COC(=O)c1ccc(NS(=O)(=O)c2cc3c4c(c2)C(C)C(=O)N4CCC3)cc1` (stereo unspecified), the inhibition is 8.87% (inactive). As to `CC(=O)c1ccc(Oc2cc(C)nc(-n3nc(C)cc3C)n2)cc1`, the inhibition is 80.1% (active). Next, `COc1ccccc1N1CCN(C(=O)c2cc(=O)c3cc(C)ccc3o2)CC1`: -36.8% (inactive).

`Cc1csc2nc(O)c(C(=O)NCCN3CCOCC3)c(=O)n12`: the inhibition was 0.0631% (inactive). Next, `OCCCNc1nccc(-c2cc(Nc3cccc(Cl)c3)ncn2)n1`: 73.3% (active); `O=C(NCc1ccccc1)c1onc(CSc2nc3ccccc3[nH]2)c1C(=O)NCc1ccccc1`: 21.2% (inactive). For `O=C(c1ccc(OC2CCN(Cc3ccccn3)CC2)cc1)N1CCCCCC1`, the inhibition was 3.78% (inactive). In the case of `COc1ccc(S(=O)(=O)Nc2ccc3c(c2)OCO3)cc1Cl`, the inhibition was -17.5% (inactive). As for `COc1cccc(/C=C/c2ccc3ccccc3n2)c1OC(C)=O`, the inhibition is 83.1% (active). With `CCN(CC(=O)Nc1c(F)cccc1F)C(=O)c1ccc(S(=O)(=O)N2CCCCC2)cc1` the figure was 6.51% (inactive). Take `Cc1ccc(C)c(S(=O)(=O)Nc2cc(C)on2)c1`: the inhibition was -13.8% (inactive). With `Cc1ccc(S(=O)(=O)N/N=C(\c2ccccc2)C2CC2)cc1` the figure was -11.6% (inactive). For the compound `CCCOc1ccc(C(=O)CCC(=O)OC(C)C(=O)Nc2ccc(NC(C)=O)cc2)cc1` (stereo unspecified), the inhibition is -18.6% (inactive).

For the compound `C/C=C/c1ccc(OCC(=O)OCC(=O)Nc2c(C)nn(-c3ccccc3)c2C)c(OC)c1`, the inhibition was 3.02% (inactive). With `CCC1CO/C(=C(\C(=C(Cl)Cl)N2CCOCC2)[N+](=O)[O-])N1` (stereo unspecified) the figure was -4.02% (inactive); with `Cc1cccn2c(=O)c3cc(C(=O)NCCN4CCOCC4)c(=N)n(Cc4cccnc4)c3nc12`, 97% (active); with `CC(=O)c1ccc(NC(=O)CCc2nnc3ccc(NCc4ccco4)nn23)cc1`, -95.3% (inactive). With `CC[C@]1(O)C[C@@H]2CN(CCc3c([nH]c4ccccc34)[C@@](C(=O)OC)(c3cc4c(cc3OC)N(C)[C@H]3[C@@](O)(C(=O)OC)[C@H](OC(C)=O)[C@]5(CC)C=CCN6CC[C@]43[C@@H]65)C2)C1`, the inhibition is 77.2% (active). Next, `COc1ccc(CN(C)C(C)C(=O)NC2CCCc3ccccc32)cc1` (stereo unspecified): 8.59% (inactive); `O=C(NCCc1ccccc1)C(=O)NCC1OCCN1S(=O)(=O)c1cccs1` (stereo unspecified): 2.43% (inactive).

On to `CCCOc1cccc(C(=O)Nc2nnn(CCC)n2)c1`, for which the inhibition was -87.6% (inactive). For the compound `Cc1ccc(-n2c(O)c(C=Nc3ccc(S(=O)(=O)Nc4ncccn4)cc3)c3ccccc3c2=O)cc1C`, the inhibition is 13.1% (inactive). With `Cc1ccc(C(=O)O)cc1NC(=O)c1ccc(Cn2nc(C)c(Cl)c2C)o1`, the inhibition was -17.2% (inactive). As for `CCCCn1ccnc1C(=O)c1cccc(S(=O)(=O)N2c3ccccc3CC2C)c1` (stereo unspecified), the inhibition is 4.82% (inactive).

As to `Cc1cc(C(=O)N/N=C/c2cc([N+](=O)[O-])cc(C)c2O)n[nH]1`, the inhibition was -3% (inactive). With `COC(=O)C1(C)NC(c2ccccc2OC)C2C(=O)N(c3ccccc3)C(=O)C21` (stereo unspecified) the figure was 0.536% (inactive); with `COC(=O)Cc1[nH]n(-c2nc3ccccc3s2)c(=O)c1C(C)=Nc1ccc(OC)cc1`, 68.9% (active).

For the compound `COc1ccc2c(C(=O)c3ccc(C)cc3)n(CCC(N)=O)[n+]([O-])c2c1`, the inhibition is -21.1% (inactive). With `Oc1ccc(/C=N/Nc2ccc(C(F)(F)F)cn2)cc1O` the figure was -195% (inactive); with `COc1cccc(Oc2ccc(N)cc2)c1`, 5.65% (inactive).

In the case of `c1ccc(NCc2cccc3ccccc23)nc1`, the inhibition is 19.1% (inactive). Next, `COc1ccc(-c2nc(-c3ccccc3)no2)c(OC)c1`: 68.9% (active); `COc1ccc(C(=O)c2c3ccc([N+](=O)[O-])cc3[n+]([O-])n2CCCN)cc1`: 63.1% (active). Next, `Cc1n[nH]c(=O)c2c(NC(=O)CSc3ccccc3F)oc(C)c12`: -9.19% (inactive); `CC(=O)c1c(C)[nH]c(C(=O)COC(=O)c2cccc(S(=O)(=O)N(C)c3ccccc3)c2)c1C`: -1.07% (inactive). Next, `CCOC(=O)c1ccc(NNC(C)=O)c([N+](=O)[O-])c1`: -28% (inactive); `C/C(=N\Nc1nc2ccccc2[nH]1)c1cccs1`: -116% (inactive). `CNc1ccc(SC#N)cc1`: the inhibition is 1.02% (inactive). With `COc1ccc(-c2cn3ccsc3n2)cc1` the figure was -105% (inactive); with `CC(NC(=O)c1cccc2ccccc12)c1ccc2c(c1)CCCC2` (stereo unspecified), 5.38% (inactive); with `Cc1cccc2cc3c(N)c(C(=O)N4CCCc5ccccc54)sc3nc12`, 85.2% (active). Next, `CC(=O)N1c2ccc(S(=O)(=O)N3CCCC(C(=O)Nc4cccc(F)c4)C3)cc2CC1C` (stereo unspecified): 4.33% (inactive). Next, `O=C1[C@H]2[C@@H](c3ccc(F)cc3)N3C(=O)N(c4ccc(C(F)(F)F)cc4)C(=O)[C@@]3(Cc3ccccc3)[C@H]2C(=O)N1C1CCCCC1`: -4.59% (inactive). For the compound `NS(=O)(=O)c1ccc(NC2=CC(c3ccc(F)cc3)N(c3ccc(S(N)(=O)=O)cc3)C2=O)cc1` (stereo unspecified), the inhibition is 15.1% (inactive). With `O=C(N/N=C/c1ccoc1)c1ccc(Cl)cc1Cl` the figure was -0.701% (inactive). `NC(=O)C1CCN(Cc2nc3c(Br)cc(Br)cc3c(=O)[nH]2)CC1`: the inhibition is 31.8% (inactive).

Consider `CCOC(=O)c1nnn2c3ccccc3c(=O)n(C)c12`, for which the inhibition is -5.14% (inactive). Next, `CCN1CCN(c2cc3nc(C)n(Cc4ccccc4)c(=O)c3cc2NC(=O)c2ccccc2F)CC1`: 65.1% (active).

With `CN(CC(=O)NCc1cccnc1)S(=O)(=O)c1cc(Cl)ccc1Cl`, the inhibition was 5.11% (inactive).

`COC(=O)C(C)n1cnc2c(nnn2-c2cccc(Cl)c2)c1=O` (stereo unspecified): the inhibition was -6.77% (inactive). Next, `NC(=O)CCC(NS(=O)(=O)c1ccc(Cl)cc1)C(=O)NCc1ccccc1Cl` (stereo unspecified): -12.6% (inactive); `CCc1nc2cccnc2n1-c1ccc(C(=O)O)cc1`: -14.6% (inactive).

For the compound `Cc1ccccc1NCC(=O)N/N=C\c1ccc([N+](=O)[O-])s1`, the inhibition was -43.2% (inactive). Next, `COc1ccc(/C=C2\SC(=S)N(CCCC(=O)NC3CCCC3)C2=O)cc1OC`: 83.7% (active); `CC1=NNC(=O)C1Cc1c(Cl)cccc1Cl` (stereo unspecified): 27% (inactive).

For the compound `C/C(=N\NC(=O)Cc1ccc(Br)cc1)c1cccnc1`, the inhibition was 30.5% (inactive). For the compound `CCOc1cc(N2CCOCC2)c(OCC)cc1NC(=O)COc1cccc(Cl)c1`, the inhibition is 9.4% (inactive). Next, `COc1ccc(NC(=O)C(C)SCc2ccccc2)cc1` (stereo unspecified): -18.2% (inactive); `O=C1C(=O)N(CCCO)C(c2ccccc2)/C1=C(\O)c1ccc(Br)cc1` (stereo unspecified): 4.06% (inactive). Next, `CCOCCCN(C)C1CCN(C(=O)c2oc3ccccc3c2NC(=O)COc2cccc(C)c2)CC1`: 45.5% (inactive); `COc1cccc(/C=N/Nc2ncc(C(F)(F)F)cc2Cl)c1O`: 76.7% (active).

Take `CCOC(=O)CSC1=C(C#N)C(c2sccc2C)CC(=O)N1` (stereo unspecified): the inhibition is 75% (active). Next, `Cc1oc(-c2ccccc2Cl)[n+]([O-])c1C`: 34.1% (inactive). As to `N#C/C(=C\c1cccnc1)C(=O)Nc1ccc(SC(F)F)cc1`, the inhibition is 1.4% (inactive). With `CSc1nc(-c2ccccc2)nc(C(Cl)Cl)n1` the figure was 114% (active); with `CC(=O)N1C(C)c2ccccc2C(C)(C)CC12CCCCC2` (stereo unspecified), -9.23% (inactive); with `Brc1ccc2nc(N3CCCC3)sc2c1`, -105% (inactive).

For `Cc1cc(OC(=O)c2ccccc2Cl)ccc1N1C(=O)CCC1=O`, the inhibition was -3.87% (inactive). Next, `CCOc1cccc(OCCCOc2cccc3cccnc23)c1`: 5.95% (inactive). With `COc1cc(/C=N/N=C(\N)c2nonc2N)cc(OC)c1OC`, the inhibition was -18.9% (inactive). Next, `c1c2c(cc3sc(N4CCCCC4)nc13)OCCO2`: 107% (active); `COc1ccc(N2CCN(C(=O)[C@@H](NC(=O)c3cc(OC)cc(OC)c3)C(C)C)CC2)cc1`: 5.14% (inactive); `Cc1c(NC(=O)c2c([N+](=O)[O-])cnn2C)c(=O)n(-c2ccccc2)n1C`: 3.28% (inactive). Next, `Cc1ccc2[nH]c(=O)c(CN(C)S(=O)(=O)c3cccc4nonc34)cc2c1`: -5.89% (inactive).

For the compound `COc1ccc(/C=C/C(=O)Nc2cccnc2)cc1OC`, the inhibition is -72.4% (inactive). `O=C(CN1CCN(c2ncccn2)CC1)Nc1ccccc1C(F)(F)F`: the inhibition was -6.88% (inactive). With `Cc1oc2c(F)c(F)c(F)c(F)c2c1S(=O)(=O)Nc1cccc(C(F)(F)F)c1` the figure was 17.3% (inactive); with `CN1CCCC(OC(=O)COc2ccc(Br)cc2)C1` (stereo unspecified), 4.45% (inactive); with `COc1cccc2c(N/N=C/c3ccco3)cc(C)nc12`, -38.3% (inactive). As for `Cc1nnc(N/N=C/C2CC=CCC2)[nH]c1=O` (stereo unspecified), the inhibition is -14.7% (inactive). In the case of `Cc1c(Cl)c([N+](=O)[O-])nn1CCCC(=O)Nc1cc(Cl)ccc1Cl`, the inhibition was 12.6% (inactive). Next, `COc1ccccc1N1CCN(C(=O)c2cc(=O)c3cc(C)cc(C)c3o2)CC1`: 78.3% (active). For the compound `Cn1c(Cc2cccs2)nnc1SCC(=O)Nc1ccccc1`, the inhibition is 11% (inactive).

As to `S=C(c1ccccc1)N1CCCC1`, the inhibition is 4.96% (inactive). With `O=C(CN1C(=O)C2C3C=CC(C3)C2C1=O)NCCc1ccccc1Cl` (stereo unspecified) the figure was -1.36% (inactive). For the compound `C=CCNC(=O)/C=C/c1ccc(C(C)C)cc1`, the inhibition is -129% (inactive).

As to `Cc1ccc(CS(=O)(=O)c2ncc(Cl)c(C(=O)Nc3nnc(C)s3)n2)cc1`, the inhibition was -37.4% (inactive).

In the case of `COc1cccc(-c2cc(C(=O)N3CCN(c4ccccc4OC)CC3)no2)c1`, the inhibition was -4.47% (inactive). Next, `COc1ccc(/C=C2\SC(=S)N(CCC(=O)Nc3cccc(C(=O)O)c3)C2=O)cc1OC`: 6.81% (inactive); `CCCc1nc(N2CCN(C)CC2)c2sc(=S)n(-c3ccccc3)c2n1`: 2.12% (inactive); `Nc1nonc1-c1nc2ccccc2n1Cc1ccc(F)cc1`: 49% (inactive).

Take `Cc1cc(C)n(-c2ccc(C(=O)O)cc2[N+](=O)[O-])n1`: the inhibition was -5.9% (inactive).

On to `CCOc1ccc2nc(N(CCN(C)C)C(=O)c3ccc4ccccc4c3)sc2c1`, for which the inhibition is -8.13% (inactive).
